Results from ChEMBL document CHEMBL3988442, “University of Dundee, Small-Polar-MMV Screening Library” (2021).
Several values for one entry are separate records, joined by “and”; a condition that tells them apart may be missing. Equal entries are not always repeated. For some of these results: Entries with a potency or affinity are not part of this list.

Key:
Parameters in all cases: scale not given: direction of the effect not stated beside the values
[1] = molecular target: Protein translocase subunit SecA (Escherichia coli (strain K12)) (UniProt P10408); test: Assay to Identify E. coli SecA ATPase Inhibitors; format: functional; conditions: 30 µM
[2] = molecular target: T1, Ubiquitin-activating enzyme e1, putative (Leishmania donovani (strain BPK282A1)) (UniProt E9BSI1); test: Leishmania donovani Ubiquitin Activating Enzyme (LdE1); format: functional; conditions: 30 µM
T1 sequence (whole entry): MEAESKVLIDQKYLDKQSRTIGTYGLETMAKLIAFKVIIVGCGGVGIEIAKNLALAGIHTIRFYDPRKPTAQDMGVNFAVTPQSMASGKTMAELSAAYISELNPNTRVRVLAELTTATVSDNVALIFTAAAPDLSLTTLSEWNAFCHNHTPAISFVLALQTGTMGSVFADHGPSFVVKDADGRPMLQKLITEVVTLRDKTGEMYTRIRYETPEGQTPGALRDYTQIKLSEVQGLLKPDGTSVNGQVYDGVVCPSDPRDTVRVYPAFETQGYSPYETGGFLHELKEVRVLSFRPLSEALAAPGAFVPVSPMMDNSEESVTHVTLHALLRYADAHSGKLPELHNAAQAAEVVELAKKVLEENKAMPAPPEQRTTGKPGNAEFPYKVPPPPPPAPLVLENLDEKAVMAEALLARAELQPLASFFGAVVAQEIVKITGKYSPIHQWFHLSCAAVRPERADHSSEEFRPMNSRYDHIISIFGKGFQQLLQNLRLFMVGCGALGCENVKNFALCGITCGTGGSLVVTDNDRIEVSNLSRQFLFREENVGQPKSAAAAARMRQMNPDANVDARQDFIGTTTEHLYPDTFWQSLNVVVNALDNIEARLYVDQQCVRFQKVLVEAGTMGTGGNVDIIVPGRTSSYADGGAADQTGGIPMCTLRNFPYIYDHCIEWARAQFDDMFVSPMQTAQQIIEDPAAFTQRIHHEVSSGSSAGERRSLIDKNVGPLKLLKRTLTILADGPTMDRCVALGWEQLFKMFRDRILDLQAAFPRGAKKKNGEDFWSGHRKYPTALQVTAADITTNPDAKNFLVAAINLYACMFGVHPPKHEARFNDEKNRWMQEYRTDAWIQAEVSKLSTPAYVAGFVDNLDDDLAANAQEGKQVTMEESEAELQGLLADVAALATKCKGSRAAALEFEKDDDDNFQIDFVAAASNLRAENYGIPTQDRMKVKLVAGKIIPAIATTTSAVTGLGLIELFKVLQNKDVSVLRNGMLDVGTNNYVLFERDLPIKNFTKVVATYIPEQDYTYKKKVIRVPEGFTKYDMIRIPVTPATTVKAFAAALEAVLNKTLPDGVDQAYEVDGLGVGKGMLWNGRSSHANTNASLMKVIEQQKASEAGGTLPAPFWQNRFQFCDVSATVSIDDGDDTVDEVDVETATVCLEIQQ

[3] = molecular target: AMP-activated protein kinase, AMPK (Homo sapiens) (UniProt P54646+O43741+P54619+Q9UGJ0+Q9Y478+Q13131+Q9UGI9); test: AMP-dependent Kinase enzyme assay. An in vitro enzyme assay that detects ADP turnover that is directly proportional to AMPK activity. This uses naive AMPK that is activated during the assay with MK-8722; format: functional; conditions: 30 µM
[4] = molecular target: Sialic acid-binding Ig-like lectin 9 (Homo sapiens) (UniProt Q9Y336); test: Hs-Siglec9 ALPHAscreen SOP 20170721; conditions: 10 µM
Trypanosoma cruzi = test: Trypanosoma cruzi phosphomannomutase and mannose-1-phosphate guanylyltransferase assay; format: functional; conditions: 10 µM
[5] = molecular target: T2, Arginase-2, mitochondrial (Homo sapiens) (UniProt P78540); test: in vitro enzyme assay to detect the production of urea directly proportional to the activity of Arginase II; format: functional; conditions: 33.3 µM; further: in the data most compounds retested in dose-response had high values
T2 sequence (whole entry): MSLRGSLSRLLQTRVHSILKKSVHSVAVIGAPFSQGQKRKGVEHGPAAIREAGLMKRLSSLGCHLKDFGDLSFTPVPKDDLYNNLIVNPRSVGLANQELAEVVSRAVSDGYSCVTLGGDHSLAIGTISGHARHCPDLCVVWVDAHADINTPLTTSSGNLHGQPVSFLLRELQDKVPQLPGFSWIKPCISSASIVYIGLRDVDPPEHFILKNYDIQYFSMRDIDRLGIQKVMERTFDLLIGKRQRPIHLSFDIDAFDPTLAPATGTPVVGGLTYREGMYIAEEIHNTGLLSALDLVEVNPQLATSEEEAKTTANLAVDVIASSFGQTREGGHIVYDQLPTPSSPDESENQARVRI

[6] = molecular target: T3, Proteasome subunit beta (Trypanosoma cruzi) (UniProt O96673); test: Trypanosoma cruzi proteasome chymotrypsin-like activity (TcProtChymo) assay.; further: in the data most compounds retested in dose-response had high values; format: functional; conditions: 9.37 µM
T3 sequence (whole entry): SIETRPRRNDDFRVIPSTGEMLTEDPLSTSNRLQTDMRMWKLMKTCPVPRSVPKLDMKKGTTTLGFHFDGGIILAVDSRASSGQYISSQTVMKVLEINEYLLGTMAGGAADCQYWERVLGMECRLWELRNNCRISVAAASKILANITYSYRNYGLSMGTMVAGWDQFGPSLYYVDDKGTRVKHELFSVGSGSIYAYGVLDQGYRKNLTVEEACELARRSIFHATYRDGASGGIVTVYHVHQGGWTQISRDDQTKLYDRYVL

Homo sapiens = species on record: Homo sapiens; test: To identify inhibition of the IFN signalling (Jak-Stat) pathway via expression of an eGFP reporter gene under the control of an IFN-stimulated response element (ISRE) containing MxA promoter.; format: functional; conditions: 30 µM
[7] = molecular target: T4, Tyrosyl-tRNA synthetase, putative (Trypanosoma cruzi (strain CL Brener)) (UniProt Q4DSP6); test: Trypanosoma cruzi tyrosyl tRNA synthetase (TcYRS) _High Tyrosine SOP; format: functional; conditions: 30 µM; further: in the data most compounds retested in dose-response had high values
T4 sequence (whole entry): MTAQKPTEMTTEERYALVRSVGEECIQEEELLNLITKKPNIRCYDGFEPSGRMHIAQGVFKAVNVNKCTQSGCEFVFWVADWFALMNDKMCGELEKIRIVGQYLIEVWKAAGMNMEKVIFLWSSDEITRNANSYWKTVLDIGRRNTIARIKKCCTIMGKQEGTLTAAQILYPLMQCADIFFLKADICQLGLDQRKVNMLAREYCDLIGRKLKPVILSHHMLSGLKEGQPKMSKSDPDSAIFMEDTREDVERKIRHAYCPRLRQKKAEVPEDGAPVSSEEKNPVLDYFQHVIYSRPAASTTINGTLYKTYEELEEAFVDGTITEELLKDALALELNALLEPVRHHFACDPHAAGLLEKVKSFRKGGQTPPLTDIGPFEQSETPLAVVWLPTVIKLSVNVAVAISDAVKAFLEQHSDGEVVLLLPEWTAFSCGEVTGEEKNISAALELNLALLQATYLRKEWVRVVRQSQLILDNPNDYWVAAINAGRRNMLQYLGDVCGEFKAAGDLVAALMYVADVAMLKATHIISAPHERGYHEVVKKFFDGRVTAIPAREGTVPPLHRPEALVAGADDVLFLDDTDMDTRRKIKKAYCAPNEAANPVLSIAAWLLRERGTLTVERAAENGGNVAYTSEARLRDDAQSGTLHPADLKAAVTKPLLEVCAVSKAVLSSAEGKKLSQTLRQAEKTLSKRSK

[8] = molecular target: T4, Tyrosyl-tRNA synthetase, putative (Trypanosoma cruzi (strain CL Brener)); test: Trypanosoma cruzi tyrosyl tRNA synthetase (TcYRS) SOP; format: functional; conditions: 30 µM
[9] = molecular target: Chromo domain-containing protein 1 (Saccharomyces cerevisiae (strain ATCC 204508 / S288c) (Baker's yeast)) (UniProt P32657); test: ScCHD-1 Enzyme Inhibition Assay; format: functional; conditions: 30 µM; further: in the data most compounds retested in dose-response had high values
N/A = test: Trypanosoma cruzi proteasome luciferase counter-screen; format: functional; conditions: 9.37 µM

Sequence of Protein translocase subunit SecA (Escherichia coli (strain K12)) (P10408 whole entry): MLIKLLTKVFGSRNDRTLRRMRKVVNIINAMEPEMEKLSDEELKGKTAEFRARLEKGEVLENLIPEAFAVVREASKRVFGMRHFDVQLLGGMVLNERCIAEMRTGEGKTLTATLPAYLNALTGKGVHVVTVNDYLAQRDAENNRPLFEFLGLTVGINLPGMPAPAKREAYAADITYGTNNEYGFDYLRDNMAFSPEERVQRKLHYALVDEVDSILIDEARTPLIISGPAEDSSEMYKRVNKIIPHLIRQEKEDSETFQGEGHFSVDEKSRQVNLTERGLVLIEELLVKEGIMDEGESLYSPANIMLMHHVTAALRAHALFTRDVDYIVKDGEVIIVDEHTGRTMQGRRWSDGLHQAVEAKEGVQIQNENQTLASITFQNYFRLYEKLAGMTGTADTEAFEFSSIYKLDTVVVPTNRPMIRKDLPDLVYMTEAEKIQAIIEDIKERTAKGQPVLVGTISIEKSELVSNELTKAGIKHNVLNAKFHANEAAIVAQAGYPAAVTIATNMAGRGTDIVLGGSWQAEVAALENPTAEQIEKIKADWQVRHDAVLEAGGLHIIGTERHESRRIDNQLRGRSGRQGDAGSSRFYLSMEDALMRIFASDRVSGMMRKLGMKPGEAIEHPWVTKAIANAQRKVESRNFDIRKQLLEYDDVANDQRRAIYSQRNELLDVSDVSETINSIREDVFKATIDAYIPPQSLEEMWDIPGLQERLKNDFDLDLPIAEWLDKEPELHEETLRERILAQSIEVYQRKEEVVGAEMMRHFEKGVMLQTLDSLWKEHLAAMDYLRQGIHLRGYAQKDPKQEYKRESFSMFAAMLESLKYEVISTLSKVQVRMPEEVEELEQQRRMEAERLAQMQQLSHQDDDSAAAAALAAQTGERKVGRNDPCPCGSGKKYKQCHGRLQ
Sequence of Chromo domain-containing protein 1 (Saccharomyces cerevisiae (strain ATCC 204508 / S288c) (Baker's yeast)) (P32657 whole entry, the tested form may be a part): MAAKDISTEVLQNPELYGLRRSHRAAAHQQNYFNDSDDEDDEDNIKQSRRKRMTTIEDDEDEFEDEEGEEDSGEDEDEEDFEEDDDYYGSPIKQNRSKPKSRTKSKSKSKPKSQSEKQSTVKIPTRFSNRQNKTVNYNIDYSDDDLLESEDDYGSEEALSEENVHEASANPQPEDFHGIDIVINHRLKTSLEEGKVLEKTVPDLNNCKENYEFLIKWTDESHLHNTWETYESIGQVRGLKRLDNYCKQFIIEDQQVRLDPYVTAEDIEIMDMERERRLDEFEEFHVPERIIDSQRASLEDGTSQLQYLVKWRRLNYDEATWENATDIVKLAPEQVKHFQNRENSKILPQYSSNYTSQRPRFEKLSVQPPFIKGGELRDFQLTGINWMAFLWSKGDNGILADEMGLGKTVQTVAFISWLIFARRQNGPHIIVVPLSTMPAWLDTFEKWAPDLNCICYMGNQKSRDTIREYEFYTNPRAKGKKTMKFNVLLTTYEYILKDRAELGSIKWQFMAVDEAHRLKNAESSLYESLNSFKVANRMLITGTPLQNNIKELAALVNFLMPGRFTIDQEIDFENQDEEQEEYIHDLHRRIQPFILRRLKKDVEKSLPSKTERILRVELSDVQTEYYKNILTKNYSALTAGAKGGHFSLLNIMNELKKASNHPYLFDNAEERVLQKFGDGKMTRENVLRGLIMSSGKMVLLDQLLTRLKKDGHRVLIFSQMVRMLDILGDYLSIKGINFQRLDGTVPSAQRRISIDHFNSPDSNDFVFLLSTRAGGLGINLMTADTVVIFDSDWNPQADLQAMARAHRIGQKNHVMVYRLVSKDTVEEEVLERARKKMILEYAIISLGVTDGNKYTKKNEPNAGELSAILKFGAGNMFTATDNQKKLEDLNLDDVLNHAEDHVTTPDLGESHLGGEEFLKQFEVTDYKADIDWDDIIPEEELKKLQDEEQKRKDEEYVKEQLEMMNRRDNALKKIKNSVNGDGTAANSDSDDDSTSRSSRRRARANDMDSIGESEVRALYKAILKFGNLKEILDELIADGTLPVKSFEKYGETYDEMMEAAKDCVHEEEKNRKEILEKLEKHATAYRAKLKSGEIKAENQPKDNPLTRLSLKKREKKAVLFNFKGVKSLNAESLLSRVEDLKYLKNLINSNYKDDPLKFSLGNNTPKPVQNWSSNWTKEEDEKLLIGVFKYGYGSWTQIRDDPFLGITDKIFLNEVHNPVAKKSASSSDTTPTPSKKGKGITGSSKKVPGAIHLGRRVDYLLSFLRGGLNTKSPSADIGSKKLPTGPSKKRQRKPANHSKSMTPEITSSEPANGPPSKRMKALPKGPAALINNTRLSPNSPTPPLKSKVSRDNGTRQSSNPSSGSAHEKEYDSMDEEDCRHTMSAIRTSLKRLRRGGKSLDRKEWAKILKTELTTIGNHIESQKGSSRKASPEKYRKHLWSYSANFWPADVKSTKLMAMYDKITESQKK
Sequence of Sialic acid-binding Ig-like lectin 9 (Homo sapiens) (Q9Y336 whole entry): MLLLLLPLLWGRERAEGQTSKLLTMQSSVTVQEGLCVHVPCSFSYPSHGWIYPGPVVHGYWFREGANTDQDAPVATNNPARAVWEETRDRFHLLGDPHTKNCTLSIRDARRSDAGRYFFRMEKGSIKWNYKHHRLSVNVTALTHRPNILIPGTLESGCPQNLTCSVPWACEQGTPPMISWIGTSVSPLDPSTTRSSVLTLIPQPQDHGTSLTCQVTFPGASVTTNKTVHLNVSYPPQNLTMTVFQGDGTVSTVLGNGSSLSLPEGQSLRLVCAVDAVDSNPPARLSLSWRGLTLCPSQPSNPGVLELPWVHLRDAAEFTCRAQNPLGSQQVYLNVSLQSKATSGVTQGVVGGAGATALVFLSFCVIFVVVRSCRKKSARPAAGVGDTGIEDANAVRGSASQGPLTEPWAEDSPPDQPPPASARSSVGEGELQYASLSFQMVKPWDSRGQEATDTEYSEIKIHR

| SMILES | Percent Effect [1] [%] | Percent Effect [2] [%] | Percent Effect [3] [%] | Percent Effect [4] [%] | Percent Effect (Trypanosoma cruzi) [%] | Percent Effect [5] [%] | Percent Effect [6] [%] | Percent Effect (Homo sapiens) [%] | Percent Effect [7] [%] | Percent Effect [8] [%] | Percent Effect [9] [%] | Percent Effect (N/A) |
| --- | --- | --- | --- | --- | --- | --- | --- | --- | --- | --- | --- | --- |
| Cc1cccc(-c2ccc(C(=O)NCC(C)(C)C(N)=O)c(=O)[nH]2)c1 | -5.4 | 2.7 | -7.65 | 17.1 | 2.92 | -2.81 | 5.41 | 0.882 | -0.493 | 11.1 | -14.8 |  |
| O=C(CCn1ccc2cc(Br)ccc21)NCc1ccc(C(=O)O)cc1 | -5.12 | 2.63 | 11.6 | 0.438 | -3.02 | -3.55 | 16.2 | 10.9 | -6.38 | -10.4 | -1.59 |  |
| CCc1nnc2n1CC(CNCc1ccncc1)CC2 (stereo not given) | 1.7 | 4.17 | -9.25 | -5.88 | -3.6 | 5.3 | 19.6 | -6.46 | 5.26 | 0 | -3.45 |  |
| Cc1ccsc1CNC(=O)Cc1c(C)nc2c(c1C)c(=O)[nH]n2C | -4.14 | 10.4 | 5.94 | 8.57 | -2.06 | 2.32 | 5.25 | 21.2 | 2.86 | 11.8 | -20.4 |  |
| O=c1ccc(-c2cccs2)nn1CN1CCCCCC1 | -4.24 | -4 | -3.16 | 2.9 | 3.54 | -3.35 | 7.21 | -1.68 | 7.41 | 10.3 | -5.05 |  |
| O=C(c1ccc2c(c1)COC2)N1CCN(CC2CC2)CC1 | -2.51 | 5.06 | -1.47 | 8.43 | -0.283 | -1.52 | -2.21 | 0.542 | 4.43 | -1.27 | 1.49 |  |
| CCN(Cc1nc2c(cnn2C)c(=O)[nH]1)c1ccc(OC)c(OC)c1 | -2.86 | 24.1 | 14.9 | -0.321 | 0.513 | -2.8 | 23.3 | 27 | 9.38 | 20.2 | -22.5 |  |
| Cn1cc(CN2CCCN(C(=O)c3cc(Cl)cn3C)CC2)cn1 | -2.96 | 13.2 | -8.7 | -2.03 | -6.39 | -3.45 | 20.6 | 28 | 1.47 | 7.32 | -9.82 |  |
| Cc1occc1C(=O)N1CCC2(CC1)C(c1cnn(C)c1)CC(=O)N2C (stereo not given) | -5.4 | 13.5 | 6.87 | -12.9 | -4.59 | 1.59 |  | 15.9 | -11.9 | 7.69 | -4.17 | 11.5% and 13.8% |
| CC(C)c1ccsc1C(=O)N1CCCN(Cc2cscn2)CC1 | -1.52 | 2.6 | -0.162 | -7.44 | 0.686 | -2.32 | 19.8 | 21.5 | 18.1 | 32.9 | -19.8 |  |
| CN(C(=O)c1cccc(C(=O)NCC(F)(F)F)c1)c1ccccc1 | -6.02 | -2.6 | -0.584 | 2.53 | -5.8 | -6.9 | 9.82 | 7.29 | -1.07 | -8.64 | 0.0055 |  |
| Cc1cc(S(=O)(=O)NCc2cccc(C(=O)N3CCCC3)c2)c(C)s1 | -4.9 | 13 | -3.16 | -6.78 | 4.21 | -1.9 | 10.1 | 15.2 | 5.71 | 21.2 | -17.7 |  |
| Cc1ncsc1C(=O)NC1CCN(CC(=O)N(C)C(C)(C)C#N)CC1 | -9.21 | 7.89 | -2.06 | 0.841 | -1.77 | 1.08 | -2.45 | 23.3 | 1.48 | -1.24 | 2.71 |  |
| CCN(CC)Cc1ccc(C(=O)N2CCCCC2Cn2cccn2)o1 (stereo not given) | -1.67 | -5.41 | 0.822 | 4.06 | -0.0929 | -1.29 | 3.23 | 2.84 | 0 | 1.22 | 0.882 |  |
| CCN1CCN(c2ccc(F)cc2C(C)NCc2noc(C)n2)CC1 (stereo not given) | -1.18 | -8.11 | -2.95 | -6.13 | -1.27 | 1.74 | 2.83 | -7.51 | 1.07 | 1.24 | -0.843 |  |
| CN(Cc1cc[nH]n1)C(=O)c1cccc(CCC(C)(C)O)c1 | -4.29 | -2.67 | 0.5 | 1.39 | -5.16 | -0.521 |  | -13.1 | 0.546 | 3.7 | -5.03 | 6.9% and 8.45% |
| CCc1nc(C2CCCN2Cc2nc(CCOC)no2)no1 (stereo not given) | -3.77 | 10.4 | -0.579 | 7.16 | 6.59 | -5.52 | 3.49 | -6.27 | 3.23 | 11.1 | -7.19 |  |
| Fc1cc(CNCc2ccc3c(c2)CCO3)ccc1N1CCOCC1 | -0.571 | -8.11 | -9.24 | -2.02 | 0 | -2.86 | 6.38 | 2.17 | -2.65 | 0 | -3.66 |  |
| Cc1ccc(NC2CCN(C(=O)CCNS(C)(=O)=O)CC2)nn1 | -4.31 | -2.7 | -5.25 | 9 | -0.279 | -5.36 | -5.21 | 2.45 | 1.98 | 6.1 | 7.54 |  |
| O=C(c1ccncc1)N1CCC(c2nc(O)cc(-c3ccncc3)n2)C1 (stereo not given) | -4.75 | 21.3 | 0.106 | -1.99 | 0.984 | -2.1 |  | 4.05 | 6.38 | 14.1 | -6.07 | 6.33% and 4.26% |
